Active and inactive are the calls of the source. Rule for the calls: active = hit-call score of the fitted dose curve at least 0.9, where 1 is the maximum; inactive = score below 0.9.
How the values were obtained:
[1] = system: SRY-box transcription factor 17 (SOX17) Protein Expression, Deisenroth Lab, SOX17 (gene 64321); assay: CCTE_Deisenroth_DEVTOX-GLR_Endo_SOX17: CCTE's DevTox GLR-Endo Assay Evaluation of SRY-box transcription factor 17 (SOX17) Protein Expression, Deisenroth Lab (AID 2284413)
Summary of the method: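 RUES2-GLR human pluripotent cells were differentiated toward endoderm for 48 h and received two compound doses 24 h apart (1 nM - 200 uM, 10 points). High-content imaging of fixed cells gave the percent SOX17+ cells per cell count, expressed as percent change versus 0.2% DMSO.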

[2] = system: Brachyury (BRA) Protein Expression, TBXT (gene 6862); assay: CCTE_Deisenroth_DEVTOX-GLR_Endo_BRA: CCTE's DevTox GLR-Endo Assay Evaluation of Brachyury (BRA) Protein Expression, Deisenroth Lab (AID 2284417)
Summary of the method: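 Percent BRA+ (mesoderm) RUES2-GLR cells after 48 h differentiation with two exposures, 1 nM - 200 uM; 0.2% DMSO control subtracted.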

[3] = CCTE_Deisenroth_DEVTOX-GLR_Endo_CellCount: Viability Assessment in CCTE's DevTox GLR-Endo Assay, Deisenroth Lab (AID 2284420)
Summary of the method: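 Measured 48 h after dosing: fluorescent nuclei counted by imaging in human RUES2-GLR cells under defined differentiation media, tested at 1 nM - 200 uM. Values are percent cell-count change relative to 0.2% DMSO.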

[4] = system: SRY-box transcription factor 2 (SOX2) Protein Expression, Deisenroth Lab, SOX2 (gene 6657); assay: CCTE_Deisenroth_DEVTOX-GLR_Pluri_SOX2: CCTE's DevTox GLR-Pluri Assay Evaluation of SRY-box transcription factor 2 (SOX2) Protein Expression, Deisenroth Lab (AID 2284428)
Summary of the method: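 Percent SOX2+ RUES2-GLR cells, determined by fluorescence microscopy after 48 h and two 24-h-interval chemical exposures spanning 1 nM–200 uM, served as the endpoint. Values are expressed relative to 0.2% DMSO; total cell counts assessed viability.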

[5] = Tanguay_ZF_120hpf_CRAN: Oregon State University Tanguay Lab 120 Hour Post-fertilization zebrafish Assay for Craniofacial Malformation (AID 2284397)
Summary of the method: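 Dechorionated Tropical 5D wild-type zebrafish embryos, one per well, were statically exposed from 6 to 120 hpf at 28C in 0.64% DMSO, with 5uM trimethyltin chloride as positive control. Craniofacial malformation was scored present/absent by brightfield microscopy, relative to DMSO.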

[6] = Tanguay_ZF_120hpf_AXIS: Oregon State University Tanguay Lab 120 Hour Post-fertilization zebrafish Assay for Axial Malformation (AID 2284398)
Summary of the method: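 Dechorionated 5D wild-type zebrafish embryos exposed statically, one per well, from 6 to 120 hpf at 28C, 0.64% DMSO. Axial malformation scored as present/absent by brightfield microscopy at 120 hpf; dead embryos not scored.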

[7] = Tanguay_ZF_120hpf_MORT: Oregon State University Tanguay Lab 120 Hour Post-fertilization zebrafish Assay for Mortality (AID 2284399)
Summary of the method: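 Dechorionated wild-type Tropical 5D zebrafish embryos, one per well from 6 hpf, static exposure to 120 hpf at 28C in sealed dark plates, 0.64% DMSO final. Mortality scored as binary by brightfield at 24 and 120 hpf.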

[8] = Tanguay_ZF_120hpf_EDEM: Oregon State University Tanguay Lab 120 Hour Post-fertilization zebrafish Assay for Edema Malformation (AID 2284400)
Summary of the method: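 Dechorionated Tropical 5D wild-type embryos, one per well, statically exposed from 6 to 120 hpf at 28C in 0.64% DMSO. Edema scored present/absent by brightfield microscopy at 120 hpf; dead embryos not scored; fit versus DMSO.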

[9] = Tanguay_ZF_120hpf_BRN: Oregon State University Tanguay Lab 120 Hour Post-fertilization zebrafish Assay for Brain Region Malformation (AID 2284402)
Summary of the method: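 Dechorionated wild-type Tropical 5D zebrafish embryos exposed statically from 6 to 120 hpf at 28C, one per well, 0.64% DMSO final. Brain malformation scored at 120 hpf by brightfield as present/absent; dead embryos not scored.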

[10] = Tanguay_ZF_120hpf_TCHR: Oregon State University Tanguay Lab 120 Hour Post-fertilization zebrafish Assay for Touch Responsive (AID 2284403)
Summary of the method: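 Dechorionated Tropical 5D wild-type zebrafish embryos, one per well from 6 hpf, were statically exposed to 120 hpf at 28 °C (0.64% DMSO). Touch response was scored present/absent at 120 hpf and not scored in dead larvae.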

[11] = Tanguay_ZF_120hpf_ANY: Oregon State University Tanguay Lab 120 Hour Post-fertilization zebrafish Assay for Any Mortality and Malformation (AID 2284404)
Summary of the method: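 Dechorionated Tropical 5D wild-type embryos, one per well from 6 hpf, static exposure in sealed, dark plates at 28C until 120 hpf, 0.64% DMSO final. Brightfield scoring of mortality and malformations as binary presence/absence, pooling 13 morphology endpoints.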

[12] = CCTE_Padilla_ZF_Score.Craniofacial: CCTE's 144 Hour Post-fertilization zebrafish Assay Score for Craniofacial Malformation, Padilla Lab (AID 2284405)
Summary of the method: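 Wild-type zebrafish embryos (with chorions), one per well in 10% Hanks', were dosed at 6–8 hpf in sealed plates and kept at 26C. They were rinsed at 5 dpf. At 6 dpf two blinded assessors scored craniofacial malformations by brightfield stereomicroscopy.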

[13] = CCTE_Padilla_ZF_Score.Edema: CCTE's 144 Hour Post-fertilization zebrafish Assay Score for Edema Malformation, Padilla Lab (AID 2284406)
Summary of the method: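 Wild-type zebrafish embryos, one per well in Hanks' solution, dosed at 6-8 hpf, sealed and reared at 26C on a 14:10 h cycle; rinsed on 5 dpf. At 6 dpf, blinded assessors scored edema by stereomicroscopy.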

[14] = CCTE_Padilla_ZF_Score.Spine: CCTE's 144 Hour Post-fertilization zebrafish Assay Score for Spine Malformation, Padilla Lab (AID 2284407)
Summary of the method: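 Wild-type zebrafish embryos, one per well in Hanks' solution, dosed at 6–8 hpf in sealed plates at 26C, 14:10 h light:dark; rinsed at 5 dpf. Two blinded assessors scored spinal defects by stereomicroscopy at 6 dpf; fitted versus DMSO.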

[15] = CCTE_Padilla_ZF_Score.Swim_bladder: CCTE's 144 Hour Post-fertilization zebrafish Assay Score for Swim Bladder Malformation, Padilla Lab (AID 2284408)
Summary of the method: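 Wild-type zebrafish embryos, one per well in 10% Hanks', dosed at 6–8 hpf, sealed, reared at 26C and rinsed at 5 dpf. Blinded assessors scored uninflated swim bladder by stereomicroscopy at 6 dpf, relative to DMSO.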

[16] = CCTE_Padilla_ZF_Score.Position: CCTE's 144 Hour Post-fertilization zebrafish Assay Score for Position, Padilla Lab (AID 2284409)
Summary of the method: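 Wild-type zebrafish embryos (with chorions) exposed singly from 6–8 hpf in sealed wells of Hanks' solution at 26C, rinsed at 5 dpf. At 6 dpf, blinded assessors scored abnormal water-column position by brightfield stereomicroscopy, relative to DMSO.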

[17] = CCTE_Padilla_ZF_Score.Living: CCTE's 144 Hour Post-fertilization zebrafish Assay Score for Viability, Padilla Lab (AID 2284410);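 note: larval death at 6 dpf judged by absent heartbeat or coagulation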
Summary of the method: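 Wild-type zebrafish embryos were exposed singly from 6–8 hpf in sealed wells of Hanks' solution at 26C, then rinsed at 5 dpf. At 6 dpf, blinded assessors scored mortality (no heartbeat or coagulation) by stereomicroscopy, fitted against DMSO.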

[18] = CCTE_Padilla_ZF_Score.Tail: CCTE's 144 Hour Post-fertilization zebrafish Assay Score for Tail Malformation, Padilla Lab (AID 2284414)
Summary of the method: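 Wild-type zebrafish embryos, one per well in 200 uL 10% Hanks', dosed at 6-8 hpf, sealed, and kept at 26 C on a 14:10 h light cycle. Chemical was rinsed out at 5 dpf. Blinded brightfield scoring of tail defects followed at 6 dpf.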

[19] = CCTE_Padilla_ZF_Score.Blood_pooling: CCTE's 144 Hour Post-fertilization zebrafish Assay Score for Blood Pooling, Padilla Lab (AID 2284415)
Summary of the method: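 Wild-type outbred zebrafish embryos, one per well in 10% Hanks', exposed from 6–8 hpf in sealed plates at 26C on 14:10 h light:dark, rinsed at 5 dpf. Blinded stereomicroscope scoring of blood pooling at 6 dpf; gain-of-signal versus DMSO.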

[20] = CCTE_Padilla_ZF_Score.Any: CCTE's 144 Hour Post-fertilization zebrafish Assay Score for Any Mortality or Malformation, Padilla Lab (AID 2284416)
Summary of the method: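 Wild-type zebrafish embryos with chorions, one per well in 10% Hanks' from 6–8 hpf, dosed in sealed plates at 26 C, 14:10 h light:dark; rinsed at 5 dpf; blinded scoring at 6 dpf for death or malformation, versus DMSO.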

Measured: AC50

CC1(C)[C@@H]2CC[C@@]1(C)C(=O)C2
inactive: [1] | [2] | [3] | [4]

C[N+](C)(C)CCCNS(=O)(=O)C(F)(F)C(F)(F)C(F)(F)C(F)(F)C(F)(F)C(F)(F)C(F)(F)C(F)(F)F
active: [5] 70.4 µM | [8] 67.1 µM | [11] 80 µM | [17] 50.1 µM | [20] 26.2 µM
inactive: [6] | [7] | [9] | [10] | [12] | [13] | [14] | [15] | [16] | [18] | [19]

O=C(O)C(F)(F)C(F)(F)C(F)(F)C(F)(F)C(=O)O
inactive: [5] | [6] | [7] | [8] | [9] | [10] | [11] | [12] | [13] | [14] | [15] | [16] | [17] | [18] | [19] | [20]
